Assay outcomes as filed in PubChem.
BCR signal inh – chronic active BCR signaling inhibition. ABC-DLBCL IkBa-CBG/CBR reporter, luminescence ratio, 4 h. Potency, µM (highest dose often 46.1 µM), for the others: at the highest dose activity change, negative = inhibition, usual class: inhibitors. 340,000 compounds, 0.05% hits. AID 493014; active means well fitted inhibition curve with a large enough effect in the signal ratio, with a control signal flat, not every such curve was filed as active; inconclusive means small, poorly fitted or top-dose-only effect, or effect the other way, or a change in a side signal; the % refers to the signal ratio;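 further: potency means the concentration at half of the fitted maximal effect; plate controls were basal doxycycline-induced cells for no effect and cells given 10 µM MG132 for full effect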
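Concentration-response series (up to 46 uM) were applied to TMD8 dual-reporter cells for 4 h at 37C with doxycycline. Green/red ratio, after filter-overlap correction, defined %Activity; red signal alone was normalised to basal cells and zero luminescence.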
IL1B secr inh – blocks inflammasome-driven IL-1 beta release; THP-1 LPS/ATP IL-1B secretion, AlphaLISA, 16 h; active compounds read low; activity change, % at 57.5 µM; 360,000 compounds, 4.7% hits; in the data active means activity change below about -50%; inconclusive means mostly about -30% to -49%; further: on the % scale 0 is the no-effect control and ±100 the full control effect
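Secreted IL-1B measured by AlphaLISA bead assay after 16 h compound exposure of THP-1 cells; compounds (final up to 57.5 uM) added 1 h before LPS (250 ng/mL) and ATP (1.25 mM) stimulation; lower signal means less secretion.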
MCF10A rerep – inducers of DNA re-replication in MCF 10A breast cells; MCF 10A DNA re-replication, Hoechst nuclear intensity, 48 h; Potency, µM (highest dose often 46.1 µM), for inactives: at the top dose activity, positive = re-replication, usual class: activators; 350,000 compounds, 2.9% hits; further: potency means the concentration at half of the fitted maximal effect; % of control where 0% means no effect; nearly all actives have a fitted effect of over 50% in size
TDP1 cell noCPT – qHTS for Inhibitors of human tyrosyl-DNA phosphodiesterase 1 (TDP1): qHTS in cells in absence of CPT; DT40 Tdp1-/- hTDP1 cells, no CPT, ATP luminescence, 48 h; Potency, µM (doses to about 46.2 µM), inactives show at the top dose activity change, negative = growth inhibition, usual class: inhibitors; 420,000 compounds, 15% hits; AID 686978, 2013; further: potency means the concentration at half of the fitted maximal effect; on the % scale 0 is the no-effect control and ±100 the full control effect; nearly all actives have a fitted effect of over 55% in size
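Camptothecin absent (DMSO only). Human TDP1-complemented DT40 knockout cells, 400 cells/well, 37 °C for minimum 48 hr; ATP measured via CellTiter-Glo, 30 min dark incubation, luminescence.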
SW480 rerep – induces DNA re-replication in SW480 colon adenocarcinoma cells; SW480 DNA re-replication, Hoechst DNA content imaging, 48 h; Potency, µM (top dose mostly 46.1 µM), inactives show top-dose re-replication activation, hits mostly activators; 340,000 compounds, 1.8% hits; further: potency means the concentration at half of the fitted maximal effect; % of control where 0% means no effect; nearly all actives have a fitted effect of over 55% in size
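Quantitative HTS format with DMSO vehicle controls; 48 hr drug incubation at 37 C, then 40 min Hoechst staining and scanning imager measurement at 405 nm excitation.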
TDP1 cell CPT – growth inhibition of DT40 Tdp1-/-;hTDP1 cells with camptothecin (screen for TDP1 inhibitors). Potency, µM (doses to about 46.2 µM), for the others: top-dose activity change, negative = growth inhibition, hits mostly inhibitors. 420,000 compounds, 12% hits. chicken DT40 Tdp1-/-;hTDP1 cells + 20 nM CPT, ATP luminescence, 48 h; further: potency means the concentration at half of the fitted maximal effect; on the % scale 0 is the no-effect control and ±100 the full control effect; nearly all actives have a fitted effect of over 55% in size
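Chicken DT40 Tdp1-/- cells stably complemented with human TDP1 were seeded at 400 cells/well in medium containing 20 nM camptothecin, exposed to pin-transferred compounds, and grown at 37 °C for at least 48 hr. Viability was read as ATP luminescence.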
Numbers without * were called inactive; ? = inconclusive; · = no result shown; [ ] = another dose, or the depositor's remark. Most compounds without a hit are left out; they make up all but 19% or so of the library. Unless noted, the call rests on the fitted dose curve; in most records, active means well fitted curve in the direction sought with a large enough effect; inconclusive means small, poorly fitted or top-dose-only effect, or another doubt; inactive means no such curve, though single readings can be large; an effect the other way counts as inactive or inconclusive.

SMILES | BCR signal inh | IL1B secr inh | MCF10A rerep | TDP1 cell noCPT | SW480 rerep | TDP1 cell CPT
C/C(=C\c1ccccc1)C(=O)NCCN1CCOCC1 | -4% | -4 | -6% | -14% | 9% | -4%
O=C(Cn1c(=O)c2cccn2c2ccc(F)cc21)NCCCN1CCN(c2ccccc2F)CC1 | 1% | -11 | 13% | ? | 2% | ?
CCOc1cc(C2C(C(=O)OC)=C(C)NC3=C2C(=O)c2ccccc23)ccc1OC (centres undefined) | 25% | · | · | 21µM* | · | ?
COc1ccc(-n2c(SCC(=O)NCc3ccccc3)nc3n[nH]c(C)c3c2=N)cc1 | -4% | · | · | 6.5µM* | · | 6.5µM*
C=C1C(=O)[C@]23C[C@H]1CCC2[C@@]1(C)C(C[C@@H]3O)[C@](C)(C(=O)OC)CC[C@@H]1OC(C)=O (some centres undefined) | · | -116* | · | 0.92µM* | · | 0.82µM*
CCN(CC)S(=O)(=O)c1cc(C)ccc1SC | 0% | 21 | 1% | ? | 23µM* | -12%
Cc1cc(OC(C)C(=O)N2CCN(CCc3ccccn3)CC2)ccc1Cl (centres undefined) | · | · | · | -25% | · | -29%
CCC(CC)C(=O)Nc1ccc(OCc2cc(=O)n3ccc(C)cc3n2)cc1 | · | · | · | -15% | · | -4%
Cc1ccc(CNC(=O)CN2C(=O)CSc3ccc(S(=O)(=O)N(C)C)cc32)cc1 | · | · | · | -7% | · | ?
COc1ccc(-n2cc(-c3ccccc3)c3c(=O)[nH]cnc32)cc1 | 0% | -82* | 9% | -9% | 0% | 15%
O=C(CCN1C(=O)/C(=C/c2ccccc2Cl)SC1=S)NNC(=O)c1ccccc1O | 1% | 32 | 17% | ? | ? | ?
COc1cc(OC)c(NS(=O)(=O)c2c(C(=O)N3CCC(C)CC3)c(C)n(C)c2C)cc1Cl | · | · | · | -30% | · | -27%
CN1CCC(NC(=O)Nc2ccc(Br)cc2)CC1 | ? | -2 | 3% | ? | -22% | -15%
COc1ccc(-c2noc(N3CCC(C(=O)N4CCN(c5ccccn5)CC4)CC3)n2)cc1 | -1% | ? | 20% | 10µM* | -8% | 23µM*
O=c1nc2ccccc2c2n1CC(CN1CCN(c3ccccc3F)CC1)N2 (centres undefined) | 3% | 11 | ? | 13µM* | -4% | ?
O=S(=O)(c1ccc(-c2csc(=Nc3ccccc3)n2CCCN2CCOCC2)cc1)N1CCOCC1 | 1% | -61* | 0% | ? | -8% | ?
O=C(NCCc1ccccc1)C(=O)Nc1ccc([N+](=O)[O-])cc1 | ? | -8 | 4% | 20% | -6% | -25%
COCCNC(=O)C1(C)CCCN(Cc2noc(-c3ccccc3OC)n2)C1 (centres undefined) | · | -6 | · | ? | · | ?
Nc1nc(-c2ccccn2)nc(N)c1Cc1c(F)cccc1Cl | ? | 18 | ? | 1.5µM* | ? | 1.8µM*
CCc1nc2ccc(C(=O)Nc3cc(-c4ccccc4)ccc3OC)cn2c1N(C)Cc1ccc(OC)cc1 | · | ? | · | 8.2µM* | · | 7.3µM*
CCNC(=S)N/N=C/c1cccc(OCc2c(F)cccc2Cl)c1 | 0% | 0 | ? | 16µM* | 1% | ?
COc1cccc(-c2ncc3ccccc3c2COC(=O)c2ccc(C(C)(C)C)cc2)c1 | -5% | 15 | 22% | ? | 7% | ?
CCOC(=O)C1=C(COC(=O)c2ccc(Cl)c(S(=O)(=O)N3CCOCC3)c2)NC(=O)NC1C (centres undefined) | · | -2 | 5% | 2% | -1% | 1%
CCOC(=O)c1cnn(C)c1NC(=O)c1ccc(Cl)cc1Cl | 4% | 27 | 0% | -8% | -2% | 1%
CN(c1ccc(C(=O)NC2CCCC2)cc1)S(=O)(=O)c1ccccc1 | 6% | 5 | 25% | ? | -8% | -23%
SMILES | BCR signal inh | IL1B secr inh | MCF10A rerep | TDP1 cell noCPT | SW480 rerep | TDP1 cell CPT
CN(C)c1ccc(CNC(=O)C2COc3ccccc3C2)cc1 (centres undefined) | · | · | · | -16% | · | -30%
COc1ccc(C(C(=O)Nc2ccc(F)cc2)N2CCN(C(=O)c3ccco3)CC2)cc1 (centres undefined) | · | 12 | · | -15% | · | -1%
O=c1c2sc3ccccc3c2n(Cc2ccccc2)c(=O)n1CCc1ccccc1 | · | · | · | -1% | · | 12%
Cc1cccc(-n2c(SCC(=O)Nc3ccccc3Cl)nc3n[nH]c(C)c3c2=N)c1 | -15% | · | · | 21µM* | · | 15µM*
COc1cc(/C=N/Nc2nc3c(c(=O)n(C)c(=O)n3C)n2Cc2ccccc2)ccc1OC(=O)c1ccco1 | ? | ? | ? | 5.2µM* | ? | 5.8µM*
O=C(NCCc1csc(-c2ccc(F)cc2)n1)c1c(F)cccc1Cl | · | · | · | ? | · | 23µM*
CNC(=S)N/N=C/c1ccco1 | ? | 9 | 1% | ? | 16µM* | ?
CCN(C[C@H]1N[C@@](Cc2ccccc2)(C(=O)OC)[C@H]2C(=O)N(Cc3ccccc3)C(=O)[C@@H]12)C(=O)Nc1ccc(C)cc1 | ? | -7 | ? | 16µM* | ? | ?
Cc1nc(-c2cccc(NC(=O)c3cccc(S(=O)(=O)N4CCCC4)c3)c2)cs1 | -8% | -4 | 5% | 23µM* | -23% | ?
CC(C)CN(C(=O)c1cccc(S(=O)(=O)N2CCN(C)CC2)c1)C1CCS(=O)(=O)C1 (centres undefined) | -1% | -2 | 0% | 7% | -1% | 8%
CCCn1c(N)c(C(=O)CSc2nc(C)cs2)c(=O)n(C)c1=O | ? | 9 | ? | 12µM* | -3%[9.22 µM] | ?
O=c1c2cc(Cl)ccc2[nH]c(=S)n1Cc1cccs1 | ? | 26 | ? | ? | -2% | -1%
CCN(CC1CCCO1)C(=O)c1cc(COc2ccc(OC)cc2Cl)on1 (centres undefined) | -1% | 8 | 14% | -4% | -7% | ?
CC(Oc1ccc(Br)cc1)C(=O)NCC(c1cccs1)N1CCOCC1 (centres undefined) | 1% | 7 | 6% | ? | -7% | -29%
Brc1ccc(OCCOCCOc2cccc3cccnc23)cc1 | · | ? | -1% | 23µM* | -6% | ?
CCOc1cc(-c2nnc(SCC(=O)NCCCOC)nc2-c2ccc(OC)c(OCC)c2)ccc1OC | ? | · | · | ? | · | -26%
COc1cccc(/C=N/NC(=O)c2ccoc2C)c1O | ? | 263 | ? | 0.73µM* | ? | 3.3µM*
CCOC(=O)c1c(C)oc(=O)c(CC)c1O | · | -5 | · | 9% | · | 1%
CC(=O)Nc1ccc2cnn(C(C)=O)c2c1 | · | 10 | · | -28% | · | -12%
